Experimental data: PubChem BioAssay AID1159580 (chemical genetic matrix, 2015)
Screen size: about 5,500 compounds; about 2,000 (36%) were called active. Roughly 18% stayed inconclusive and do not appear here. Rule as the data show it: active = normalized growth mostly below about 0.91 (no sharp cut-off); inconclusive = no clear call, values can overlap the other calls; inactive = mostly above about 0.92. The list shows a part of the results.

Test: chemical genetic growth profiling, strain panel (AID 1159580);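 also: tested at 20 µM; growth read once vehicle control cultures reached saturation at 30 °C; 1 = growth at the plate median or of vehicle wells; lower values mean less growth of the strain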
Details: S. cerevisiae deletion strains, growth OD
[1] = locus YAL040C, strain CLN3, active compounds read low
[2] = locus YER002W, strain NOP16, active compounds read low
[3] = locus YNL153C, strain GIM3, active compounds read low
[4] = locus YNL175C, strain NOP13, active compounds read low
[5] = locus YNL197C, strain WHI3, active compounds read low
[6] = locus YNL224C, strain SQS1, active compounds read low
[7] = locus YOR083W, strain WHI5 (second series), active compounds read low

Measured: normalized growth

CN(C)CCCC1(c2ccc(F)cc2)OCc2cc(C#N)ccc21 (configuration not stated)
inactive: locus YAL021C, strain ccr4, active compounds read low 0.999 | locus YAL026C, strain drs2, active compounds read low 0.995 | locus YAL030W, strain snc1, active compounds read low 0.987 | [1] 0.984 | locus YBL061C, strain skt5, active compounds read low 0.991 | locus YBR009C, strain hhf1, active compounds read low 0.979 | locus YBR023C, strain chs3, active compounds read low 0.987 | locus YBR171W, strain sec66, active compounds read low 0.983 | locus YBR231C, strain swc5, active compounds read low 0.981 | locus YBR279W, strain paf1, active compounds read low 0.979 | locus YCL011C, strain gbp2, active compounds read low 0.99 | locus YCL016C, strain dcc1, active compounds read low 0.997 | locus YCL061C, strain MRC1, active compounds read low 0.987 | locus YCL069W, strain vba3, active compounds read low 0.992 | locus YCR088W, strain abp1, active compounds read low 0.983 | locus YDL005C, strain med2, active compounds read low 0.985 | locus YDL040C, strain nat1, active compounds read low 0.985 | locus YDR001C, strain nth1, active compounds read low 0.981 | locus YDR069C, strain doa4, active compounds read low 0.983 | locus YDR137W, strain rgp1, active compounds read low 0.991 | locus YDR159W, strain sac3, active compounds read low 0.985 | locus YDR195W, strain ref2 0.946 | locus YDR297W, strain sur2, active compounds read low 0.993 | locus YDR334W, strain swr1, active compounds read low 0.983 | locus YDR335W, strain msn5, active compounds read low 0.991 | locus YDR392W, strain spt3, active compounds read low 0.894 | locus YEL003W, strain gim4, active compounds read low 0.987 | locus YEL037C, strain rad23, active compounds read low 1 | locus YEL061C, strain CIN8 (second series), active compounds read low 0.986 | [2] 0.994 | locus YER015W, strain faa2, active compounds read low 0.985 | locus YER016W, strain bim1, active compounds read low 0.985 | locus YER111C, strain swi4, active compounds read low 0.983 | locus YER155C, strain BEM2 (second series), active compounds read low 0.944 | locus YFR010W, strain ubp6, active compounds read low 0.976 | locus YGL167C, strain pmr1, active compounds read low 0.99 | locus YGL173C, strain kem1, active compounds read low 0.989 | locus YGL227W, strain vid30, active compounds read low 0.989 | locus YGL240W, strain doc1, active compounds read low 0.97 | locus YGL253W, strain hxk2, active compounds read low 0.993 | locus YGR229C, strain SMI1, active compounds read low 1.01 | locus YHR013C, strain ard1, active compounds read low 0.975 | locus YHR027C, strain rpn1, active compounds read low 0.985 | locus YHR030C, strain SLT2, active compounds read low 1.02 | locus YHR079C, strain IRE1, active compounds read low 1.03 | locus YHR142W, strain chs7, active compounds read low 1 | locus YJL092W, strain hpr5, active compounds read low 0.995 | locus YJL095W, strain BCK1 (second series), active compounds read low 0.989 | locus YJL095W, strain BCK1, active compounds read low 1.03 | locus YJL115W, strain asf1, active compounds read low 0.985 | locus YJL129C, strain trk1, active compounds read low 1 | locus YJL154C, strain vps35, active compounds read low 0.989 | locus YJL164C, strain tpk1, active compounds read low 0.987 | locus YJL166W, strain qcr8, active compounds read low 1 | locus YJL187C, strain SWE1, active compounds read low 0.987 | locus YJR066W, strain TOR1, active compounds read low 0.998 | locus YKL160W, strain elf1, active compounds read low 1 | locus YKR026C, strain gcn3, active compounds read low 0.96 | locus YKR091W, strain srl3, active compounds read low 0.991 | locus YLL001W, strain dnm1, active compounds read low 0.994 | locus YLL026W, active compounds read low 0.986 | locus YLL041C, strain sdh2, active compounds read low 0.992 | locus YLR027C, strain aat2, active compounds read low 0.98 | locus YLR113W, strain HOG1, active compounds read low 1.01 | locus YLR221C, strain rsa3, active compounds read low 1 | locus YLR258W, strain gsy2, active compounds read low 0.98 | locus YLR262C, strain YPT6 (second series), active compounds read low 1.05 | locus YLR320W, strain mms22, active compounds read low 0.993 | locus YLR342W, strain FKS1, active compounds read low 0.999 | locus YLR357W, strain rsc2, active compounds read low 0.952 | locus YLR370C, strain arc18, active compounds read low 0.989 | locus YLR384C, strain iki3, active compounds read low 0.98 | locus YML120C, strain ndi1, active compounds read low 0.978 | locus YMR058W, strain fet3, active compounds read low 0.993 | locus YMR125W, strain sto1, active compounds read low 0.951 | locus YMR129W, active compounds read low 0.999 | locus YMR205C, strain PFK2, active compounds read low 0.946 | locus YMR231W, strain pep5, active compounds read low 0.984 | locus YMR263W, strain SAP30, active compounds read low 0.962 | locus YNL071W, strain lat1, active compounds read low 0.99 | [3] 0.997 | [4] 1 | locus YNL183C, strain NPR1, active compounds read low 1 | [5] 1 | locus YNL209W, strain ssb2, active compounds read low 0.992 | [6] 1.02 | locus YNL248C, strain rpa49, active compounds read low 0.99 | locus YNL322C, strain KRE1 (second series), active compounds read low 0.986 | locus YNR049C, strain mso1, active compounds read low 0.982 | locus YOR001W, strain rrp6, active compounds read low 0.987 | locus YOR070C, strain gyp1, active compounds read low 0.985 | locus YOR080W, strain dia2, active compounds read low 0.99 | [7] 1.01 | locus YOR083W, strain WHI5, active compounds read low 0.999 | locus YOR106W, strain vam3, active compounds read low 1.01 | locus YOR231W, strain MKK1, active compounds read low 1.03 | locus YOR265W, strain rbl2, active compounds read low 0.987 | locus YOR270C, strain vph1, active compounds read low 0.996 | locus YOR290C, strain snf2, active compounds read low 0.985 | locus YPL051W, strain arl3, active compounds read low 0.997 | locus YPL078C, strain atp4, active compounds read low 1 | locus YPL106C, strain sse1, active compounds read low 0.959 | locus YPL240C, strain hsp82, active compounds read low 1 | locus YPL256C, strain CLN2, active compounds read low 1.04

COc1cc(C(O)CO)ccc1O (configuration not stated)
inactive: [1] 0.993 | locus YCL061C, strain MRC1 (second series), active compounds read low 0.985 | locus YDR363W, strain ESC2, active compounds read low 0.995 | [2] 0.988 | locus YGR078C, strain PAC10, active compounds read low 0.982 | locus YNL128W, strain TEP1, active compounds read low 0.991 | [3] 1.04 | [4] 0.998 | [5] 1 | [6] 0.988 | locus YNL322C, strain KRE1, active compounds read low 0.992 | [7] 1.08 | locus YPL055C, strain LGE1, active compounds read low 0.968
